Compound activity deposited in PubChem by National Center for Advancing Translational Sciences (NCATS).
15-hLO-2 inh – 15-hLO-2 (ALOX15B) enzyme inhibition. Potency, µM (titrated, usually from 57.1 µM), inactives show at the top dose activity change, negative = inhibition, usual class: inhibitors. AID 881. purified 15hLO-2, xylenol orange hydroperoxide absorbance. O15296. 110,000 tested, 0.56% active; also: potency is read from the fitted curve at half-maximal effect; nearly all actives have a fitted effect of over 60% in size
Target sequence (O15296 whole entry, looked up): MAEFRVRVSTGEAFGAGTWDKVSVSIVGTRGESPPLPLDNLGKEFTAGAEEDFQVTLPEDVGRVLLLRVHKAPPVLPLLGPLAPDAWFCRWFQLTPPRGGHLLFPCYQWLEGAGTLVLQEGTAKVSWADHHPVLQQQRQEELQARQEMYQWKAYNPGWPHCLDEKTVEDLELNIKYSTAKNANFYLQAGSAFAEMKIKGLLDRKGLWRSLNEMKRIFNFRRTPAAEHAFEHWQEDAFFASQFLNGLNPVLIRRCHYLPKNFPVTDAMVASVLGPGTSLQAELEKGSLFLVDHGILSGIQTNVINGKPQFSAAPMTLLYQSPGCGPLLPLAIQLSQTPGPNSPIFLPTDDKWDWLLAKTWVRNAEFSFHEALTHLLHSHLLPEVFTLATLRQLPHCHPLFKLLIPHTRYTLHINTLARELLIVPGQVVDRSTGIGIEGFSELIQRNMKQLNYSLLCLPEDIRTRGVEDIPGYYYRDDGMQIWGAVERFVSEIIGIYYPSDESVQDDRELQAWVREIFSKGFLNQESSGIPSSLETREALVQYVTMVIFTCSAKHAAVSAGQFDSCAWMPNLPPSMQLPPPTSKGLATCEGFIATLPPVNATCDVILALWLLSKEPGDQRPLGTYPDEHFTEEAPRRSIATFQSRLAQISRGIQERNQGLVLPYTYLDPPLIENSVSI
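Screening format was qHTS against 50 nM purified 15hLO-2 in Hepes pH 7.5 with detergent. Activity follows hydroperoxide formation from 45 uM arachidonic acid, measured as 573:405 nm absorbance ratio of the ferric-xylenol orange complex.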
PNC inhibitor – inhibitors of perinucleolar compartment assembly; PC3M PTB-GFP, PNC prevalence imaging, 16 h; stronger effect = lower value; activity change (PNC), negative = inhibition, % at 10 µM; 140,000 tested, 3.1% active;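 active = readout at or below -70, meaning at least 70% loss of cells showing the perinucleolar compartment, a nuclear body marking cancer cells; inconclusive = readout between -30 and a set limit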;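 also: plate controls were DMSO wells for no effect and camptothecin positive control wells for full effect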
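Compounds are pinned in duplicate onto adhered PC3M cells stably expressing GFP-tagged PTB and incubated 16 h at 37 C. Cells are then fixed, nuclei stained with Hoechst, and PNC-positive cells counted.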
12-hLO inh – inhibitors of human 12-lipoxygenase (ALOX12); P18054; 150,000 tested, 0.12% active; Potency, µM (titrated, usually from 57.1 µM), for the others: at the highest dose activity change, negative = inhibition, actives largely listed as inhibitors; purified 12-hLO, xylenol orange hydroperoxide absorbance; also: potency is read from the fitted curve at half-maximal effect; nearly all actives have a fitted effect of over 55% in size
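Purified human 12hLO (150 nM final) was preincubated with compounds for 15 min at room temperature in 25 mM Hepes pH 7.0, 0.01% Triton X-100, then reacted with 40 uM arachidonic acid for 30 min. Hydroperoxide was detected with ferrous iron/xylenol orange.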
* = called active by the depositor; [ ] = another dose, or the depositor's remark. Hits are enriched below; roughly 3.1% of the tested compounds scored in any of these assays. Unless noted, calls follow the shape of the dose curve; as a rule, active = well fitted curve in the direction sought with a large enough effect; inconclusive = small, poorly fitted or top-dose-only effect, or another doubt; inactive = no such curve, though single readings can be large; an effect the other way counts as inactive or inconclusive. Unless noted, % is scaled to controls: 0 for no effect and ±100 for the full control effect.

Screening CN(C)CCCN1c2ccccc2Sc2ccc(C(F)(F)F)cc21 returned 15-hLO-2 inh 48%, PNC inhibitor -115* and 12-hLO inh -5%.
Screening COCCN1CN(S(=O)(=O)c2ccc(Cl)cc2)c2nc3ccccc3nc21 returned 15-hLO-2 inh -8%, PNC inhibitor inconclusive and 12-hLO inh -9%.
`C[C@H]1[C@H]2CC[C@H]3[C@@H]4CC=C5C[C@@H](N(C)C)CC[C@]5(C)[C@H]4CC[C@]23CN1C` gave 15-hLO-2 inh 30% and 12-hLO inh -1%.
`CC(C)[C@@H]1C(=O)N(S(C)(=O)=O)[C@H]2CCN(C(=O)/C=C\CN3CCCCC3)[C@@H]12` gave 15-hLO-2 inh 12% and 12-hLO inh 6%.
For CCCCCCN(C(=O)CCCCCN1C(=O)NC(C2CC2)C(C(=O)OCc2ccccc2)=C1C)C(C(=O)NCCCC)c1ccc(OCC(=O)OC)c(C(=O)OC)c1 (centres undefined) the results were 15-hLO-2 inh 18% and 12-hLO inh -3%.
`COc1cc(Cl)c(C)cc1NC(=O)CSc1cc(Cl)ccc1Cl` gave PNC inhibitor -119* and 12-hLO inh -2%.
Screening N/C(Cc1ccc(Cl)cc1Cl)=N\OC(=O)c1cccs1 returned 15-hLO-2 inh 3%[11.4 µM], PNC inhibitor inconclusive and 12-hLO inh 3%.
`Cc1csc2nc(CNC(=O)c3cccc(C(F)(F)F)c3)cn12` gave 15-hLO-2 inh 20%, PNC inhibitor 21 and 12-hLO inh 1%.
`O=C(c1csc2ccccc12)N1CCCCCC1` gave 15-hLO-2 inh -3%, PNC inhibitor 3 and 12-hLO inh -5%.
CN(C/C=C\c1ccccc1)Cc1cccc2ccccc12 was read as 15-hLO-2 inh 35%[25.6 µM] and 12-hLO inh -4%[25.6 µM].
For Cn1c(Cn2c(=O)sc3ccccc32)nnc1SCC(=O)NCC1CCCO1 (centres undefined) the results were PNC inhibitor 38 and 12-hLO inh 2%.
Cc1c(Cc2ccccc2)sc(/N=C/c2ccc3ccccc3c2)c1C(N)=O was read as PNC inhibitor -103* and 12-hLO inh 0%.
`S=P(N1CC1)(N1CC1)N1CC1` gave 15-hLO-2 inh -16% and 12-hLO inh -3%.
`CCCc1cc(=O)[nH]c(SCC(=O)NC(=O)OCC)n1` gave 15-hLO-2 inh 3%, PNC inhibitor inconclusive and 12-hLO inh 5%.
For O=C1C2[C@@H](c3ccccc3)N[C@@H](c3ccccc3)C1[C@H](c1ccccc1)N[C@H]2c1ccccc1 the results were 15-hLO-2 inh -4%[11.4 µM] and 12-hLO inh 5%[11.4 µM].
Oc1ccc([C@@H]2CNCCc3c2cc(O)c(O)c3Cl)cc1 was read as 15-hLO-2 inh -25% and 12-hLO inh -15%.
Cc1ccccc1C(=N)c1ccccc1Cc1cccc2ccccc12 was read as 15-hLO-2 inh -1%[11.4 µM] and 12-hLO inh 3%[11.4 µM].
For COC(=O)[C@@]1(C)CCC[C@@]2(C)c3ccc(O)c(C(C)C)c3CCC21 (some centres undefined) the results were 15-hLO-2 inh -18% and 12-hLO inh -5%.
For CC(C)CN(C(=O)CN1CCN(c2ccccc2O)CC1)c1c(N)n(CC(C)C)c(=O)[nH]c1=O the results were PNC inhibitor -86* and 12-hLO inh -2%.
Screening O=C1C(=O)N(Cc2ccc(Cl)c(Cl)c2)c2ccccc21 returned 15-hLO-2 inh 7.9µM* and 12-hLO inh inconclusive.
Screening O=C(NCc1ccco1)C12CN(Cc3ccccc3)CC1C(c1ccc([N+](=O)[O-])cc1)=NO2 (centres undefined) returned PNC inhibitor -1 and 12-hLO inh -3%.
O=C(COC(=O)c1cccc([N+](=O)[O-])c1)c1ccc(OCc2ccccc2)cc1 was read as PNC inhibitor -116* and 12-hLO inh -2%.
`Cc1c(NC(=S)N/N=C\c2ccccc2O)c(=O)n(-c2ccccc2)n1C` gave PNC inhibitor -8 and 12-hLO inh 3%.
Screening CCOC(=O)N1CCN(c2c(N3CCN(c4cccc(C)c4C)CC3)c(=O)c2=O)CC1 returned 15-hLO-2 inh 5%, PNC inhibitor 2 and 12-hLO inh 1%.
CN(C(=O)COC(=O)CNC(=O)C12CC3CC(CC(C3)C1)C2)C1CCS(=O)(=O)C1 (centres undefined) was read as PNC inhibitor -121* and 12-hLO inh 6%.
CC1C(=O)CC(c2ccccc2)NC1c1ccccc1 (centres undefined) was read as 15-hLO-2 inh 2%, PNC inhibitor 18 and 12-hLO inh 1%.
`CCNc1nc(Oc2ccc(=O)[nH]n2)nc(N2CCOCC2)n1` gave 15-hLO-2 inh 0%, PNC inhibitor inconclusive and 12-hLO inh -5%.
`CS(=O)(=O)c1nc(-c2ccccc2)cc(C(F)(F)F)n1` gave PNC inhibitor -100* and 12-hLO inh -6%.
`CNC(=O)c1sc(-c2cccnc2)nc1C` gave 15-hLO-2 inh 3%, PNC inhibitor 56 and 12-hLO inh 7%.
For CCOc1ccc(-c2noc(CCCC(N)=O)n2)cc1OC the results were 15-hLO-2 inh -1%, PNC inhibitor 26 and 12-hLO inh 1%.
Screening CC(=O)N1CCN(c2ccc(NCc3ccc(C)cc3)cc2)CC1 returned 15-hLO-2 inh 10µM*, PNC inhibitor inconclusive and 12-hLO inh 18µM*.
CC(NC(=O)C(NC(=O)C1CCCN1C(=O)OC(C)(C)C)C(C)C)C(N)=O (centres undefined) was read as PNC inhibitor -94* and 12-hLO inh 3%.
`CCOC(=O)C1CCN(CC(O)COc2ccc(C(C)(C)C)cc2)CC1` (centres undefined) gave 15-hLO-2 inh 35%, PNC inhibitor 1 and 12-hLO inh 1%.
For O=C(O)CCSC1=NCCN1 the results were 15-hLO-2 inh -4%[11.4 µM] and 12-hLO inh 7%[11.4 µM].
For COc1ccc(CN(C)C2c3ccccc3-c3ccccc32)cc1 the results were PNC inhibitor -91* and 12-hLO inh -1%.
`COc1ccc(Oc2nccc(OC)c2C#N)cc1` gave 15-hLO-2 inh 3%, PNC inhibitor -23 and 12-hLO inh -2%.
COc1ccc(NC(=O)CSc2nc3ccccc3n2-c2ccccc2)c([N+](=O)[O-])c1 was read as PNC inhibitor inconclusive and 12-hLO inh 2%.
For CC(C)CNS(=O)(=O)c1ccc(OCC(=O)Nc2ccc(F)cc2F)cc1 the results were PNC inhibitor -83* and 12-hLO inh 4%.
Screening CCOc1ccc2nc(NC(=O)C3CCCN(S(=O)(=O)c4cccc5nonc45)C3)sc2c1 (centres undefined) returned 15-hLO-2 inh 16%, PNC inhibitor 3 and 12-hLO inh 12%.
For O=C(c1cccnc1)c1cccnc1 the results were PNC inhibitor -124* and 12-hLO inh -3%.
Screening CCOC(=O)CSc1cn2c(n1)CCC2 returned PNC inhibitor -100* and 12-hLO inh 0%.
`CCCCCCCC1=Cc2ccccc2C(C(C(=O)OC)C(=O)OC)N1C(=O)OC` (centres undefined) gave 12-hLO inh 0%[11.4 µM].
`CCN(CC)CCCC(C)Nc1nc(C)cc(Nc2ccc3nc(C)cc(N)c3c2)n1` (centres undefined) gave 15-hLO-2 inh 38% and 12-hLO inh 1%.
`O=c1c(-c2cccs2)nc2cnc(Nc3ccccc3)nc2n1C[C@H]1CCCO1` gave 15-hLO-2 inh -2%.
